Source: PubChem
Luc counter: blocks Kinase-Glo luciferase, a counter-screen artifact. Q27757. Kinase-Glo luciferase, ATP luminescence, 8 min. Potency, µM (series often up to 38.3 µM), for the others: top-dose activity change, negative = inhibition, actives largely listed as inhibitors. actives 0.28% (n = 200,000); note: nearly all actives have a fitted effect of over 60% in size
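Inhibition of Kinase-Glo luciferase light generation was assessed at 10 uM ATP in pH 7.2 imidazole buffer, with luminescence measured after eight minutes at ambient temperature.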
IMPase Li cell: membrane-permeable IMPase blocker, potentiated with lithium; Potency, µM (doses to about 59.4 µM), inactives show at the highest dose activity, negative = IMPase inhibition, most hits filed as inhibitors; actives 0.35% (n = 210,000); CHO-M1 cells, IP1 TR-FRET (IP-One), carbachol + lithium;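 note: IP1 builds up when IMPase is blocked and the TR-FRET signal falls; plate controls were basal vehicle for no effect and high inhibitor control for full effect; nearly all actives have a fitted effect of over 50% in size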
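CHO-M1, 2000 cells/well, 16–30 h culture; cpd + low Li+, 30 min 37C; lysis with d2-IP1/Eu-anti-IP1 Ab, 10 min RT; TR-FRET 665/620 ratio and 620 channel; AC50 via Hill.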
ERK EGF block: EGF-driven ERK pathway inhibition. HEK293-V1b, EGF-stimulated phospho-ERK AlphaScreen. actives 0.41% (n = 130,000). Potency, µM (titrated, usually from 11.5 µM), without a hit: at the highest dose activity change, negative = inhibition, most hits filed as inhibitors;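 note: plate controls were stimulated vehicle wells for no effect and unstimulated vehicle basal for full effect; nearly all actives have a fitted effect of over 55% in size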
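Readout: AlphaScreen signal for phosphorylated ERK in lysed HEK293 cells stably expressing V1b. Stimulus 25 nM EGF, 5 min, following 30 min compound exposure. Data scaled to DMSO basal and full EGF activation.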
NPSR antag: neuropeptide S receptor (human) antagonism, cAMP; Q6W5P4; CHO-NPSR cells, cAMP TR-FRET, antagonist mode; Potency, µM (top dose mostly 38.3 µM), for inactives: at the top dose activity change, negative = inhibition, usual class: inhibitors; actives 1% (n = 220,000); AID 1461; note: nearly all actives have a fitted effect of over 50% in size
Target sequence (Q6W5P4 whole entry, looked up): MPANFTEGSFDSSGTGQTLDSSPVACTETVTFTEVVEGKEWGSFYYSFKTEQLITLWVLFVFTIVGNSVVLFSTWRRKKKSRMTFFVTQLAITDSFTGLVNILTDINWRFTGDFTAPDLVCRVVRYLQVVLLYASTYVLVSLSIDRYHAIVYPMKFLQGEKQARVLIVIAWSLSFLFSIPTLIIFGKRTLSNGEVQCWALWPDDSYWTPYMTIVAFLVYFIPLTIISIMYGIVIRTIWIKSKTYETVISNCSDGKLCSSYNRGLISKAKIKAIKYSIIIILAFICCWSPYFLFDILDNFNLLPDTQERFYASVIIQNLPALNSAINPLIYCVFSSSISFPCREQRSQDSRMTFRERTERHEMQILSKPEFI
* = called active by the depositor; u = inconclusive; x = no result shown; [ ] = another dose, or the depositor's remark. Compounds with a hit are over-represented: about 1.1% of the library has one in this group of screens. Calls come from the whole dose curve; as a rule, active = well fitted curve in the direction sought with a large enough effect; inconclusive = small, poorly fitted or top-dose-only effect, or another doubt; inactive = no such curve, though single readings can be large; an effect the other way counts as inactive or inconclusive. Unless noted, % is set by controls: 0 for no effect and ±100 for the full control effect; potency is the fitted concentration of half-maximal effect.

SMILES | Luc counter | IMPase Li cell | ERK EGF block | NPSR antag
Nc1c(N=Nc2ccc(-c3ccc(N=Nc4cc(S(=O)(=O)O)c5ccccc5c4N)cc3)cc2)cc(S(=O)(=O)O)c2ccccc12 | u | 10% | x | x
O=C(c1cccc(F)c1)N1CCC[C@@]2(CCN(c3ccccc3)C2)C1 | -4% | 37% | -9% | x
CC(N)=Nc1ccc([N+](=O)[O-])cc1 | -1% | -4% | 4% | 9%
O=C(COc1ccc(Cl)cc1Cl)Nc1ccccn1 | 1.6µM* | 0%[38.3 µM] | x | 1%[46.1 µM]
CCCC[C@@H]1C[C@H]1C(NC(=O)Cc1ccccc1)c1ccc(-c2ccccc2)cc1 (some centres undefined) | -1% | 22% | -2% | x
COc1cccc(-c2nc(-c3ccc(NC(=O)Cc4ccccc4OC)cc3)no2)c1 | 2% | 23%[38.3 µM] | x | -17%[46.1 µM]
CC(=O)OCC(=O)[C@@]12OC(C)(C)O[C@@H]1C[C@H]1[C@H]3C[C@H](F)C4=CC(=O)C=C[C@@]4(C)[C@]3(F)[C@H](O)C[C@@]12C | 1%[17.1 µM] | -6% | 10%[25.7 µM] | x
O=C(COc1ccc(Cl)cc1)NCc1nnc(SCC(=O)NC2CCCCC2)o1 | -6% | 11µM* | x | -26%[46.1 µM]
C/C(=N\NC(=O)c1ccccn1)c1ccc(C(=O)O)s1 | 14µM* | 7% | 2% | 6%
O=c1cc(CN2CCN(c3ccccc3)CC2)c2cc(O)c(-c3ccccc3)cc2o1 | -6% | -10%[38.3 µM] | x | -11%[46.1 µM]
Cc1nn(-c2ccc(F)cc2)c(Cl)c1/C=C1\C(=O)Nc2ccccc21 | -1% | 15% | 28µM* | -43%
CC(=O)c1cccc2c(O)c(C3=Nc4ccccc4C3=O)[nH]c12 | u | 67% | 25µM* | u
COc1ccc(NC(=O)/C(Cl)=C(/Cl)S(=O)(=O)Cc2ccccc2)cn1 | 0% | 42%[38.3 µM] | x | 5µM*
O=C1OC(=O)c2c(Cl)c(Cl)c(Cl)c(Cl)c21 | x | -13% | x | x
Cc1ccc(-c2nc3ncccc3o2)cc1NC(=O)COc1ccccc1 | -1% | 11µM* | x | -8%[46.1 µM]
CC1=NN(c2ccc([N+](=O)[O-])cc2)C(=O)/C1=C\N(C)C | 13µM* | 2% | -3% | 17%
CC1=NN(c2ccccc2)C(=O)/C1=C\c1cn(C)c2ccccc12 | -2% | 18% | 14µM* | -35%
Cc1c(N=C2C=CC(=O)c3ccccc32)c(=O)n(-c2ccccc2)n1C | -26% | 32% | u | 10µM*
COC(=O)[C@H](COC(C)(C)C)NC(=O)O[C@@H]1C(=O)c2cc(OC)ccc2O[C@H]1c1ccc(OC)c(Br)c1 | 0% | 7% | -5% | x
O=c1c(-c2ccc(Cl)cc2)nc2cnc(N3CCNCC3)nc2n1Cc1ccc(F)cc1 | -1% | 2% | u | x
OC(CNCCc1ccc(C(F)(F)F)cc1)COc1ccc2ccccc2c1 (centres undefined) | 0% | -7% | 35µM* | -35%
NC(CCC(=O)NCS(=O)(=O)O)C(=O)O (centres undefined) | 2% | 2% | 5% | -3%[46.1 µM]
CC(C)NC(=O)/C(C#N)=C/c1ccc(N(C)C)o1 | x | x | -19%[57.5 µM] | 13µM*
Cc1ccc(NC(=O)/C=C/c2ccc3c(c2)OCO3)cc1S(=O)(=O)N1CCOCC1 | 3% | 13% | 28µM* | -18%
O=C(O/N=C/c1ccc2c(c1)OCO2)c1ccccc1Cl | 11µM* | 29%[38.3 µM] | x | -22%[46.1 µM]
SMILES | Luc counter | IMPase Li cell | ERK EGF block | NPSR antag
Cc1cc(C)cc(-n2c3nc4ccccc4nc3c3c(=O)n(Cc4ccco4)cnc32)c1 | 0% | 1%[38.3 µM] | x | 10µM*
O=C1c2cccc3cccc(c23)C(=O)N1c1nccs1 | -1% | -12%[38.3 µM] | x | -2%[46.1 µM]
O=C(c1csnn1)N1CCC2(CC1)CN(c1cccc(-c3ccccc3)c1)C2 | -2% | -1% | -4% | x
COc1ccc(N/N=C(/N=Nc2nc(C)cc(=O)[nH]2)c2ccccc2)cc1 | 8.9µM* | 63%[38.3 µM] | x | -11%[46.1 µM]
O=C(NCCN1CCOCC1)c1ccc(-n2c(=O)c(=O)[nH]c3ccccc32)cc1 | -1% | x | x | x
O=C(CSc1ncnc2c1oc1ccccc12)NC1CCCCC1 | 7% | 11µM* | x | u
COc1ccc(OCC(=O)Nc2nccs2)cc1 | 10µM* | -5% | 6% | -5%
COC(=O)c1ccccc1NC(=O)COC(=O)c1ccccc1N=Nc1ccc(N(C)C)cc1 | -2% | 7% | 14µM* | 1%
COc1ccccc1NC1=C(NC(C)=O)C(=O)c2ccccc2C1=O | u | 57% | u | -37%
Cc1cccc(N2CCN(C(=S)c3ccccc3)CC2)c1 | 5% | 25% | 2%[57.5 µM] | -21%
Cc1ccc(-n2c(=O)c3c4c(sc3n3c(=S)[nH]nc23)CCC4)cc1 | x | x | 3%[57.5 µM] | 27%
COC(=O)C1=C(C(=O)OC)SC(=C2C(=S)C(C)(C)N(C(=O)C3CC3)c3ccccc32)S1 | 17% | 43%[38.3 µM] | x | 13µM*
N#C/C(=C(/O)c1ccc([N+](=O)[O-])o1)c1nc2ccccc2[nH]1 | x | x | -11%[57.5 µM] | -56%
COc1ccc(-n2ncc3c(N4CCN(Cc5ccccc5)CC4)ncnc32)cc1 | -5% | 13% | 32µM* | -29%
Cc1ccc(-c2ccc(/C=C3\C(=O)ON=C3c3ccccc3)o2)c([N+](=O)[O-])c1 | 2% | 21%[38.3 µM] | x | 7.9µM*
COc1cc([C@@H]2c3cc4c(cc3[C@@H](OC3OC5COC(C)OC5C(O)C3O)[C@H]3COC(=O)[C@H]23)OCO4)cc(OC)c1O (some centres undefined) | x | 1% | x | x
CCOC(=O)C1=C(c2ccccc2)N=c2s/c(=C\c3ccc(O)cc3)c(=O)n2C1c1cccs1 (centres undefined) | -4% | 6%[38.3 µM] | x | 10µM*
O=C(O)c1ccc(COc2ccccc2/C=C2\NC(=O)N(Cc3ccccc3)C2=O)cc1 | 2% | 4% | -4% | -41%
O=C(O)c1ccccc1Cl | x | -3% | x | x
N#C/C(=C\c1ccc([N+](=O)[O-])cc1)c1ccccn1 | -28% | 3% | u | 2%
COC(=O)c1cn(NC(=O)C2COc3ccccc3O2)c(=O)c2ccccc12 (centres undefined) | -3% | 11µM* | x | -9%[46.1 µM]
COc1ccccc1NS(=O)(=O)c1cc(C(=O)O)ccc1F | -1% | x | x | x
O=C1ON=C(c2cccc([N+](=O)[O-])c2)/C1=C/c1ccc(O)cc1 | 0% | 21% | 4% | 10µM*
Nc1nc(SCc2ccccc2Cl)cc(C(=O)O)n1 | -5%[7.66 µM] | 1% | x | x
C=CCc1cccc(CNc2nc3ccccc3n2CC)c1O | -4% | 1%[38.3 µM] | x | u
SMILES | Luc counter | IMPase Li cell | ERK EGF block | NPSR antag
Cc1cc(-c2ccc(N=Nc3ccc4c(S(=O)(=O)O)cc(S(=O)(=O)O)c(N)c4c3O)c(C)c2)ccc1N=Nc1ccc2c(S(=O)(=O)O)cc(S(=O)(=O)O)c(N)c2c1O | 10µM* | 272% | 2% | x
Nc1ncnc2c1ncn2[C@@H]1O[C@H](COP(=O)(O)OP(=O)(O)OP(=O)(O)OP(=O)(O)OC[C@@H]2O[C@H](n3cnc4c(N)ncnc43)[C@@H](O)[C@H]2O)[C@@H](O)[C@H]1O | x | 25% | x | x
Nc1ccc(N=Nc2ccccc2)c(N)n1 | 0% | -2% | 3%[57.5 µM] | 28%
O=C(Nc1ccc(-c2csc(Nc3cccc(C(F)(F)F)c3)n2)cc1)c1cc([N+](=O)[O-])cc(C(F)(F)F)c1 | x | x | 7%[57.5 µM] | 10µM*
O=C(O/N=C\c1ccc(N2CCOCC2)c([N+](=O)[O-])c1)c1ccccc1Cl | -8% | -5%[38.3 µM] | x | -17%[46.1 µM]
Cc1ccc(S(=O)(=O)N2c3ccccc3-c3c(ssc3=S)C2(C)C)cc1 | 3% | 6% | 13µM* | -6%[46.1 µM]
Cc1cccc(CSc2cccc3cccnc23)c1 | -9% | -5%[38.3 µM] | x | 3.2µM*
CCOC(=O)CSc1nc(-c2ccccc2)nc2ccc(F)cc12 | -5% | 10µM* | x | 1%[46.1 µM]
COc1ccc(-n2c(=S)[nH]c3cc(C(=O)NCc4ccco4)ccc3c2=O)cc1OC | 8% | -17%[38.3 µM] | 4% | -8%[46.1 µM]
COc1cccc(NCc2cc(=O)oc3cc(-c4ccccc4)c(O)cc23)c1 | -3% | 8% | 28µM* | 1%
CC(=O)c1sc(NC(=O)COc2ccc(Cl)cc2Cl)nc1C | 2% | 10µM* | 0% | u
